Measurements published in PubChem BioAssay (NCATS).
Records with an inconclusive call do not appear. Calls of active or inactive are those of the source. The call rests on the fitted dose curve; in most records, active means well fitted curve in the direction sought with a large enough effect; inconclusive means small, poorly fitted or top-dose-only effect, or another doubt; inactive means no such curve, though single readings can be large; an effect the other way counts as inactive or inconclusive.

Experiments:
[1] = NS1 protein of Zika virus - qHTS assay to identify small molecule inhibitors in human HEK 293 cells (AID 1347053); further: nearly all actives have a fitted effect of over 55% in size
How it was run: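 HEK 293 cells pretreated with compound for 1 h, then infected with ZIKV MR766 (MOI 0.5) for 24 h at 37 C. NS1 detected by TR-FRET with two anti-NS1 antibodies; normalized to uninfected (0%) and infected (100%) wells.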

[2] = qHTS of pediatric cancer cell lines to identify multiple opportunities for drug repurposing: Primary screen for SJ-GBM2 cells (AID 1347091)
How it was run: (§1)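 Viability measured as metabolically active cells via CellTiter-Glo luminescence following 48 hours of compound exposure, 11-point dilutions in confirmatory testing. 500-1,000 cells/well plated 5 hours before dosing; controls were DMSO and 2.3 µM bortezomib.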

[3] = qHTS of pediatric cancer cell lines to identify multiple opportunities for drug repurposing: Primary screen for A673 cells (AID 1347092); further: nearly all actives have a fitted effect of over 45% in size
How it was run: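 Cell viability of A673 measured by CellTiter-Glo ATP luminescence after 48 hours compound exposure. Dilution series spanned 0.78 nM to 46 µM (MIPE, 11-point) or 0.59 nM to 46 µM (NPC, 8-point); bortezomib 2.3 uM positive control.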

[4] = qHTS of pediatric cancer cell lines to identify multiple opportunities for drug repurposing: Primary screen for SK-N-MC cells (AID 1347093)
How it was run: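 Metabolically active cells were quantified by ATP-dependent luminescence (CellTiter-Glo, 15 min at room temperature) following 48 h treatment. Cells had been plated at 500-1,000 per well and settled for 5 h beforehand.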

[5] = qHTS of pediatric cancer cell lines to identify multiple opportunities for drug repurposing: Primary screen for BT-37 cells (AID 1347094)
How it was run: (§2)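 Primary screen of approved and investigational compounds on cells in growth media at 37 degrees C, 5% CO2. MIPE set at 11-point and NPC set at 8-point dilutions; viability scored by ATP-based luminescence at 48 hours.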

[6] = qHTS of pediatric cancer cell lines to identify multiple opportunities for drug repurposing: Primary screen for NB-EBc1 cells (AID 1347095)
How it was run: as §2

[7] = qHTS of pediatric cancer cell lines to identify multiple opportunities for drug repurposing: Primary screen for U-2 OS cells (AID 1347096); further: nearly all actives have a fitted effect of over 50% in size
How it was run: (§3)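 Viability after 48 h compound treatment at 37C, 500-1,000 cells/well, read as ATP luminescence with CellTiter-Glo. Primary screens used 11-point (MIPE, 0.78 nM-46 µM) or 8-point (NPC, 0.59 nM-46 µM) final concentrations; follow-up screens used 11-point dilutions.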

[8] = qHTS of pediatric cancer cell lines to identify multiple opportunities for drug repurposing: Primary screen for SK-N-SH cells (AID 1347098); further: nearly all actives have a fitted effect of over 65% in size
How it was run: (§4)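 Cells (500-1,000/well) rested 5 h, then received compounds for 48 h; metabolically active cells were measured by CellTiter-Glo luminescence. Final concentrations spanned up to 46 µM (MIPE, 11-point) or 0.59 nM-46 µM (NPC, 8-point) in primary screens, 11-point in follow-ups.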

[9] = qHTS of pediatric cancer cell lines to identify multiple opportunities for drug repurposing: Primary screen for NB1643 cells (AID 1347099); further: nearly all actives have a fitted effect of over 50% in size
How it was run: as §2

[10] = qHTS of pediatric cancer cell lines to identify multiple opportunities for drug repurposing: Primary screen for LAN-5 cells (AID 1347100)
How it was run: as §3

[11] = qHTS of pediatric cancer cell lines to identify multiple opportunities for drug repurposing: Primary screen for BT-12 cells (AID 1347101); further: nearly all actives have a fitted effect of over 25% in size
How it was run: as §4

[12] = qHTS of pediatric cancer cell lines to identify multiple opportunities for drug repurposing: Primary screen for Rh18 cells (AID 1347102); further: nearly all actives have a fitted effect of over 65% in size
How it was run: as §3

[13] = qHTS of pediatric cancer cell lines to identify multiple opportunities for drug repurposing: Primary screen for Saos-2 cells (AID 1347097); further: nearly all actives have a fitted effect of over 40% in size
How it was run: as §2

[14] = qHTS of pediatric cancer cell lines to identify multiple opportunities for drug repurposing: Primary screen for TC32 cells (AID 1347089); further: nearly all actives have a fitted effect of over 60% in size
How it was run: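 Luminescent ATP read-out (CellTiter-Glo) of metabolically active TC32 cells after 48 h exposure. Concentration-response curves came from 11-point (MIPE, 0.78 nM–46 µM) or 8-point (NPC, 0.59 nM–46 µM) primary titrations; follow-up used 11 points.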

[15] = qHTS of pediatric cancer cell lines to identify multiple opportunities for drug repurposing: Primary screen for DAOY cells (AID 1347090); further: nearly all actives have a fitted effect of over 55% in size
How it was run: as §1
Potency means the concentration at half of the fitted maximal effect.

In the case of `CC(=Cc1ccccc1)C=C1SC(=S)N(CC(=O)O)C1=O`, the Potency [1] is reported as “inactive”, the Potency [2] is reported as “inactive” and the Potency [3] is reported as “inactive”. For the same compound, the Potency [4] was 13.2 µM (active), the Potency [5] was “inactive” and the Potency [6] was “inactive”. The Potency [7] was “inactive”, the Potency [8] was 21.5 µM (active) and the Potency [9] was “inactive”. For the same compound, the Potency [10] was “inactive”, the Potency [11] was “inactive” and the Potency [12] was “inactive”.

With `OC[C@H]1O[C@@H](Oc2cc(O)cc(C=Cc3ccc(O)cc3)c2)[C@H](O)[C@@H](O)[C@H]1O` the Potency [1] was “inactive”, the Potency [2] was “inactive” and the Potency [3] was 9.35 µM (active). For the same compound, the Potency [7] was “inactive”, the Potency [13] was “inactive” and the Potency [9] was “inactive”. For the same compound, the Potency [10] was “inactive”, the Potency [11] was “inactive” and the Potency [12] was “inactive”.

For `COCCOC(=O)C1=C(C)NC2=C(C(=O)CC(c3ccccc3OC)C2)C1c1cccc(O)c1` (centres undefined), the Potency [1] was “inactive”, the Potency [3] was 23.5 µM (active) and the Potency [4] was 18.7 µM (active). For the same compound, the Potency [7] was “inactive”, the Potency [8] was 13.6 µM (active) and the Potency [9] was 20.9 µM (active). The Potency [10] was 13.2 µM (active).

For `c1ccc2c(Cc3c[nH]c4ccccc34)c[nH]c2c1`, the Potency [1] was “inactive”, the Potency [3] was 2.35 µM (active) and the Potency [4] was 0.833 µM (active). The Potency [7] was “inactive”, the Potency [13] was 18.7 µM (active) and the Potency [8] was 9.61 µM (active). For the same compound, the Potency [9] was 4.18 µM (active) and the Potency [10] was 23.5 µM (active).

In the case of `CCC(=O)O[C@]1(C(=O)CO)CC[C@H]2[C@@H]3CCC4=CC(=O)CC[C@]4(C)[C@@H]3CC[C@@]21C`, the Potency [14] is reported as “inactive”, the Potency [15] is reported as “inactive” and the Potency [2] is reported as “inactive”. For the same compound, the Potency [3] was “inactive”, the Potency [4] was “inactive” and the Potency [5] was “inactive”. For the same compound, the Potency [6] was “inactive”, the Potency [7] was “inactive” and the Potency [13] was “inactive”. For the same compound, the Potency [8] was “inactive”, the Potency [9] was “inactive” and the Potency [10] was “inactive”. For the same compound, the Potency [11] was “inactive” and the Potency [12] was “inactive”.

With `NC(CO)(CO)CCc1ccc(Sc2cccc(OCc3ccccc3)c2)cc1Cl` the Potency [1] was 9.35 µM (active), the Potency [2] was 18.7 µM (active) and the Potency [3] was 14.8 µM (active). The Potency [4] was 2.64 µM (active), the Potency [6] was 1.87 µM (active) and the Potency [13] was 29.6 µM (active). For the same compound, the Potency [8] was 19.2 µM (active), the Potency [9] was 16.6 µM (active) and the Potency [10] was 4.18 µM (active). For the same compound, the Potency [11] was 30.6 µM (active).

With `C=C1C(=O)OC2C=C(C)CCC=C(C)CCC12` (centres undefined) the Potency [1] was “inactive”, the Potency [7] was “inactive” and the Potency [13] was 33.2 µM (active). The Potency [8] was “inactive”, the Potency [9] was 23.5 µM (active) and the Potency [10] was 23.5 µM (active). The Potency [12] was “inactive”.

For `CC(C)C[C@H](CC(=O)O)C(=O)N[C@@H](Cc1c[nH]c2ccccc12)C(=O)N[C@@H](C)c1ccccc1`, the Potency [14] was “inactive”, the Potency [15] was “inactive” and the Potency [2] was 3.72 µM (active). The Potency [3] was 1.87 µM (active), the Potency [4] was 1.66 µM (active) and the Potency [5] was 3.06 µM (active). The Potency [6] was 1.05 µM (active), the Potency [7] was “inactive” and the Potency [10] was 2.64 µM (active). The Potency [12] was “inactive”.

In the case of `CO[C@@H](C(=O)N1Cc2[nH]nc(NC(=O)c3ccc(N4CCN(C)CC4)cc3)c2C1)c1ccccc1`, the Potency [1] is reported as “inactive”, the Potency [2] is reported as 0.187 µM (active) and the Potency [3] is reported as 5.9 µM (active). The Potency [4] was 0.118 µM (active), the Potency [7] was 18.7 µM (active) and the Potency [8] was 2.15 µM (active). The Potency [9] was 0.118 µM (active), the Potency [10] was 0.0372 µM (active) and the Potency [12] was 0.935 µM (active).

For `C[C@@H]1CCN(C(=O)CC#N)C[C@H]1N(C)c1ncnc2[nH]ccc12`, the Potency [1] was “inactive”, the Potency [2] was “inactive” and the Potency [4] was “inactive”. For the same compound, the Potency [5] was “inactive”, the Potency [7] was “inactive” and the Potency [13] was “inactive”. For the same compound, the Potency [10] was “inactive”, the Potency [11] was “inactive” and the Potency [12] was “inactive”.

In the case of `CC(C)(Cc1ccc2ccccc2c1)NC[C@@H](O)COc1cccc(Cl)c1C#N`, the Potency [1] is reported as “inactive”, the Potency [3] is reported as 14.8 µM (active) and the Potency [5] is reported as 19.3 µM (active). The Potency [6] was 2.35 µM (active), the Potency [7] was “inactive” and the Potency [13] was “inactive”. For the same compound, the Potency [8] was 24.1 µM (active), the Potency [10] was 18.7 µM (active) and the Potency [12] was “inactive”.

In the case of `COc1ccc(-c2cc(=O)c3c(O)cc(O)cc3o2)cc1O`, the Potency [1] is reported as “inactive”, the Potency [3] is reported as 4.69 µM (active) and the Potency [4] is reported as 2.64 µM (active). The Potency [5] was 21.7 µM (active), the Potency [6] was 11.8 µM (active) and the Potency [7] was “inactive”. For the same compound, the Potency [13] was 18.7 µM (active), the Potency [8] was 24.1 µM (active) and the Potency [9] was 4.69 µM (active). The Potency [10] was 7.43 µM (active).

In the case of `CS(=O)c1ccc(-c2nc(-c3ccc(F)cc3)c(-c3ccncc3)[nH]2)cc1` (centres undefined), the Potency [14] is reported as “inactive”, the Potency [15] is reported as “inactive” and the Potency [2] is reported as 42.9 µM (active). The Potency [3] was 34 µM (active), the Potency [4] was 8.55 µM (active) and the Potency [5] was 17.7 µM (active). The Potency [7] was “inactive”, the Potency [11] was 44.4 µM (active) and the Potency [12] was “inactive”.

In the case of `CO[C@H]1C=CC=C(C)C(=O)NC2=CC(=O)C(NCCN(C)C)=C(C[C@@H](C)C[C@H](OC)[C@@H](O)[C@@H](C)C=C(C)[C@@H]1OC(N)=O)C2=O`, the Potency [14] is reported as 0.262 µM (active), the Potency [15] is reported as 3.72 µM (active) and the Potency [2] is reported as 0.0526 µM (active). The Potency [3] was 0.0743 µM (active), the Potency [4] was 0.187 µM (active) and the Potency [5] was 0.385 µM (active). The Potency [6] was 0.118 µM (active), the Potency [7] was 0.935 µM (active) and the Potency [13] was 2.35 µM (active). For the same compound, the Potency [8] was 0.271 µM (active), the Potency [9] was 0.166 µM (active) and the Potency [10] was 0.132 µM (active). For the same compound, the Potency [11] was 4.85 µM (active) and the Potency [12] was 0.132 µM (active).

With `Cc1ccn(-c2ccc(-c3ncco3)cc2)c(=O)c1-c1ccc2nc(N)ncc2c1` the Potency [1] was “inactive”, the Potency [4] was 3.32 µM (active) and the Potency [7] was “inactive”. The Potency [9] was “inactive” and the Potency [10] was “inactive”.

In the case of `CO[C@H]1C[C@@H]2CC[C@@H](C)[C@@](O)(O2)C(=O)C(=O)N2CCCC[C@@H]2C(=O)O[C@H]([C@@H](C)C[C@@H]2CC[C@H](O)[C@H](OC)C2)CC(=O)[C@H](C)C=C(C)[C@@H](O)[C@@H](OC)C(=O)[C@H](C)C[C@H](C)C=CC=CC=C1C`, the Potency [14] is reported as “inactive”, the Potency [15] is reported as “inactive” and the Potency [3] is reported as “inactive”. For the same compound, the Potency [7] was “inactive”, the Potency [13] was “inactive” and the Potency [8] was “inactive”. The Potency [11] was 9.68 µM (active).
